PubChem BioAssay (NCI)
Compounds without any hit were thinned out: in the full panel of roughly 83,000, 20% have a hit.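 A percent growth of 40 corresponds to 60% growth inhibition; 0 means no net growth; -100 means all cells died. Active threshold: below 10.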 Unmarked numbers belong to inactive results. Active and inactive are the calls of the source.

Legend:
Experiment in all cases: NCI-60 one-dose screen, 48 h (100 = growth as untreated, 0 = no growth, -100 = all killed)
[1] = system: NCI-H23 lung; conditions: 10 µM unless noted
[2] = system: NCI-H322M lung; conditions: 10 µM unless noted
[3] = system: NCI-H522 lung; conditions: 10 µM unless noted
[4] = system: K-562 leukemia; conditions: 10 µM unless noted
[5] = system: MALME-3M melanoma; conditions: 10 µM unless noted
[6] = system: LOX IMVI melanoma; conditions: 10 µM unless noted
[7] = system: SK-MEL-28 melanoma; conditions: 10 µM unless noted
[8] = system: SK-MEL-2 melanoma; conditions: 10 µM unless noted
[9] = system: SR leukemia; conditions: 10 µM
[10] = system: OVCAR-4 ovarian; conditions: 10 µM unless noted
[11] = system: IGROV1 ovarian; conditions: 10 µM
[12] = system: BT-549 breast; conditions: 10 µM
[13] = system: HOP-62 NSCLC; conditions: 10 µM unless noted
[14] = system: HOP-92 NSCLC; conditions: 10 µM unless noted
[15] = system: U251 CNS; conditions: 10 µM unless noted
[16] = system: CCRF-CEM leukemia; conditions: 10 µM unless noted
[17] = system: EKVX NSCLC; conditions: 10 µM unless noted
[18] = system: RPMI-8226 leukemia; conditions: 10 µM unless noted
[19] = system: NCI-H226 lung; conditions: 10 µM unless noted

Compound	growth [1]	growth [2]	growth [3]	growth [4]	growth [5]	growth [6]	growth [7]	growth [8]	growth [9]	growth [10]	growth [11]	growth [12]	growth [13]	growth [14]	growth [15]	growth [16]	growth [17]	growth [18]	growth [19]
COC[CH2][Hg][C]#[C][Hg][CH2]COC	71%	116%	96.9%	96.7%	104%	17.5%	90.1%	41.9%	8.96% (active)	61.2%	80.2%	111%	–	–	–	–	–	–	–
Oc1c(Br)cc(Br)cc1Br.[Cu+2]	104%	88.3%	88.7%	107%	86.4%	89%	–	95.3%	90.8%	87.4%	105%	122%	121%	90.5%	110%	101%	–	–	–
CCN1CC2(CN(CC)C1=S)C(=O)NC(=O)NC2=O	98.9%	107%	84.7%	87.5%	103%	103%	105%	99%	–	93.3%	–	91.4%	90.1%	–	97.7%	–	99%	100%	–
NC(Cc1ccc2c(c1)OCO2)c1ccc2c(c1)OCO2 (centres undefined)	105%	–	97.2%	96.5%	–	99.8%	101%	107%	83.9%	–	–	–	–	63.1%	107%	98.2%	126%	96.3%	105%
CC(=O)O[C@H]1C[C@H](O[C@H]2[C@@H](O)C[C@H](O[C@H]3[C@@H](O)C[C@H](O[C@H]4CC[C@@]5(C)C(CCC6C5C[C@@H](O)[C@]5(C)[C@@H](C7=CC(=O)OC7)CC[C@]65O)C4)O[C@@H]3C)O[C@@H]2C)O[C@H](C)[C@H]1O[C@@H]1O[C@H](CO)[C@@H](O)[C@H](O)[C@H]1O (some centres undefined)	-64.1% (active)	–	–	–	-36% (active)	-97.4% (active)	–	–	-31% (active)	-70.4% (active)	7.96% (active)	–	–	-15.1% (active)	-100% (active)	-23.5% (active)	-98.3% (active)	–	-98.6% (active)
O=C(N/N=C/c1ccc([N+](=O)[O-])o1)c1cc([N+](=O)[O-])cc([N+](=O)[O-])c1O	94.1%	–	–	–	122%	84.5%	113%	–	70.7%	106%	–	103%	–	–	91.8%	98.3%	108%	99.8%	97.9%
Nc1c(Br)cc([N+](=O)[O-])cc1[N+](=O)[O-]	98.4%	–	105%	104%	–	103%	116%	138%	–	107%	–	110%	–	–	101%	118%	93.6%	–	92.9%
C/C1=C/C(=O)O[C@@H]2C[C@@H](CC[C@H](C)/C=C\C=C\CC1)O[C@@](OCCc1ccccc1)([C@@H]1CSC(=O)N1)C2	35.1%	27.8%	7.26% (active)	36.3%	-10.3% (active)	–	–	67.7%	41.3%	-4.5% (active)	-55.8% (active)	-43% (active)	-15.8% (active)	-58.9% (active)	16.4%	21.2%	1.32% (active)	46.7%	–
CC(C)(C)[Si](C)(C)OC1[C@@H](O[Si](C)(C)C(C)(C)C)[C@@H](CNC(=O)NC(=O)CF)O[C@H]1n1cnc2c(NC(=O)Nc3ccccc3)ncnc21 (some centres undefined)	64.7%	104%	–	37.7%	101%	12.2%	93.2%	–	-22.6% (active)	63.8%	–	68.9%	87.1%	48.5%	56.6%	4.8% (active)	–	24.6%	–
CC(=O)O[C@@H]1C2=C(C)C3(CC3)[C@@](C)(O)C(=O)C2=C[C@@]1(C)CO	-33.2% (active)	-5.44% (active)	-36.6% (active)	1.92% (active)	-69.7% (active)	-25.2% (active)	-28.8% (active)	-42.2% (active)	–	–	3.81% (active)	-32.6% (active)	–	-21.1% (active)	-2.05% (active)	10.9%	13.6%	-18.8% (active)	–
